# Where “and” joins values, the source holds several entries; their conditions need not be identical. Identical values can stand only once. A structure can be active in one record and inactive in another. Calls of active or inactive are those of the source. Rule for the calls: active = hit-call score of the fitted dose curve at least 0.9, where 1 is the maximum; inactive = score below 0.9.
# Legend:
# [1] = molecular target: Paired box protein Pax-6 (Homo sapiens) (UniProt P26367); assay: ATG_Pax6_CIS: Attagene CIS-FACTORIAL HepG2 Assay for human Paired Box 6 (PAX6) (AID 2282956); details: HepG2 CIS-FACTORIAL PAX6 reporter transcription, RNA readout; actives raise or lower the signal
# Chain of Paired box protein Pax-6 (Homo sapiens) (P26367 whole entry, looked up): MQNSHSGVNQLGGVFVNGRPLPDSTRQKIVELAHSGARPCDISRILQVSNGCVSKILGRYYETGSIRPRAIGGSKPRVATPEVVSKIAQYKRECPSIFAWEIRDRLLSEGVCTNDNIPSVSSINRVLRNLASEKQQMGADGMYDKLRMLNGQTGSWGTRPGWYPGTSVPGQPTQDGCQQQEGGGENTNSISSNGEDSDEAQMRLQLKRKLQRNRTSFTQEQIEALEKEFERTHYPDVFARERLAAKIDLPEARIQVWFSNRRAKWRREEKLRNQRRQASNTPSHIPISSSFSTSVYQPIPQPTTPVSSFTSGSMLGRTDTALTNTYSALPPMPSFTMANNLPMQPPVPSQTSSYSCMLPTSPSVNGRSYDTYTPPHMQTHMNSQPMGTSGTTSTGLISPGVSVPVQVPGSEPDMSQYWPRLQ
# Procedure, shortened: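 Values derive from bidirectional curve fitting of reporter mRNA signal relative to DMSO. HepG2 cells bearing transfected cis-regulated MRTUs were exposed for 24 h; transcripts were read by RT-PCR and capillary electrophoresis.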
# [2] = ATG_PXRE_CIS: Attagene CIS-FACTORIAL HepG2 Assay for human Pregnane X Receptor Element (PXRE) (AID 2282957); details: HepG2 Attagene CIS-FACTORIAL PXRE reporter, mRNA; actives raise or lower the signal
# Procedure, shortened: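 Reporter transcripts under endogenous PXR-responsive cis-regulation quantified from total RNA of transfected HepG2 cells 24 h post-dosing, via RT-PCR with fluorescent primer extension and capillary electrophoresis. Gain or loss of signal fitted against DMSO baseline.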
# [3] = ATG_PPRE_CIS: Attagene CIS-FACTORIAL HepG2 Assay for human Peroxisome Proliferator-activated Response Element (PPRE) (AID 2282958); details: HepG2 PPRE cis-element reporter, Attagene transcription factor profiling; actives raise or lower the signal
# Procedure, shortened: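 Endogenous PPRE-driven transcription is measured in HepG2 cells carrying transfected multi-reporter constructs. Reporter transcripts are quantified by RT-PCR, HpaI digestion and capillary electrophoresis 24 h after dosing. DMSO baseline, bidirectional fit.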
# [4] = ATG_RORE_CIS: Attagene CIS-FACTORIAL HepG2 Assay for human RAR-related Orphan Receptor Element (RORE) (AID 2282959); details: HepG2 Attagene cis-factorial RORE reporter, mRNA; actives raise or lower the signal
# Procedure, shortened: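 RORE reporter transcripts reflecting endogenous factor activity were read after 24 h compound exposure of transfected HepG2 cells, using reverse transcription, PCR, fluorescent labelling and capillary electrophoresis sizing. Gain or loss fitted against DMSO.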
# [5] = ATG_Sox_CIS: Attagene CIS-FACTORIAL HepG2 Assay for human SRY-box transcription factor (SOX) (AID 2282960); details: HepG2 Attagene cis-factorial SOX reporter, mRNA; actives raise or lower the signal
# Procedure, shortened: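 Reporter transcripts, measured by RT-PCR and capillary electrophoresis of labelled fragments, report endogenous SOX transcription factor activity. Transiently transfected human HepG2 cells receive chemical for 24 h; changes in either direction are fitted relative to DMSO.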
# [6] = molecular target: Transcription factor Sp1 (Homo sapiens) (UniProt P08047); assay: ATG_Sp1_CIS: Attagene CIS-FACTORIAL HepG2 Assay for human Specificity Protein 1 (Sp1) (AID 2282961); details: HepG2 Sp1 cis-reporter transcription, actives raise or lower the signal
# Chain of Transcription factor Sp1 (Homo sapiens) (P08047 whole entry, looked up): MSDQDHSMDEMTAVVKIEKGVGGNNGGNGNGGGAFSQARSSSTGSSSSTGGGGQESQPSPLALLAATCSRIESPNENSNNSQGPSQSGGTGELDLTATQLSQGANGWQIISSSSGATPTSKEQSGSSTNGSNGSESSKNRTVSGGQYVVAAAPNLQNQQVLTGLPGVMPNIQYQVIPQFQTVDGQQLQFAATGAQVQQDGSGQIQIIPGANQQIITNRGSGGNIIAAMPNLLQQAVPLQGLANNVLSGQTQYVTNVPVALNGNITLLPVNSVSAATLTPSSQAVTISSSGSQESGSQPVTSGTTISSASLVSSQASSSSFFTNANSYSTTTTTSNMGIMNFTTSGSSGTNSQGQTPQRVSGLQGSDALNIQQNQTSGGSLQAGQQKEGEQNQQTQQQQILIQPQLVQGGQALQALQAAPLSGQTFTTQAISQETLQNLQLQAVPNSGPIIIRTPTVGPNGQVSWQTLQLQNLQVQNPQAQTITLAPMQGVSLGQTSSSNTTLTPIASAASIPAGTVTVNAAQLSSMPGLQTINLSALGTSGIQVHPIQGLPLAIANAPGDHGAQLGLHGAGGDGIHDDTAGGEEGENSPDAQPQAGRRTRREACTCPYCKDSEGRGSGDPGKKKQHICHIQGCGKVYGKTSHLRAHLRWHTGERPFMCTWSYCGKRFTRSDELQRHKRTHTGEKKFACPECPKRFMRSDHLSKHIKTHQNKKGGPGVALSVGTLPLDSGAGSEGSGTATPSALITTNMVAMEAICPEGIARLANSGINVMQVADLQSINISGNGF
# Procedure, shortened: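 Read-out is reporter transcript level, measured by RT-PCR and fluorescent capillary electrophoresis after 24 h chemical treatment. System: transiently transfected HepG2 cells reporting endogenous transcription factor activity; gain or loss fitted against DMSO baseline.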
# [7] = ATG_SREBP_CIS: Attagene CIS-FACTORIAL HepG2 Assay for human Sterol Regulatory Element Binding (SREBP) (AID 2282962); details: HepG2 Attagene cis-factorial SREBP reporter, mRNA; actives raise or lower the signal
# Procedure, shortened: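 Values derive from bidirectional curve fitting with DMSO as baseline. The underlying measurement is reporter mRNA from cis-element-regulated units in transiently transfected HepG2, quantified by RT-PCR and capillary electrophoresis after 24 h exposure.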
# [8] = molecular target: Signal transducer and activator of transcription 3 (Homo sapiens) (UniProt P40763); assay: ATG_STAT3_CIS: Attagene CIS-FACTORIAL HepG2 Assay for human Signal Transducer and Activator of Transcription 3 (STAT3) (AID 2282963); details: HepG2, Attagene cis-factorial STAT3 reporter transcription; actives raise or lower the signal
# Chain of Signal transducer and activator of transcription 3 (Homo sapiens) (P40763 whole entry, looked up): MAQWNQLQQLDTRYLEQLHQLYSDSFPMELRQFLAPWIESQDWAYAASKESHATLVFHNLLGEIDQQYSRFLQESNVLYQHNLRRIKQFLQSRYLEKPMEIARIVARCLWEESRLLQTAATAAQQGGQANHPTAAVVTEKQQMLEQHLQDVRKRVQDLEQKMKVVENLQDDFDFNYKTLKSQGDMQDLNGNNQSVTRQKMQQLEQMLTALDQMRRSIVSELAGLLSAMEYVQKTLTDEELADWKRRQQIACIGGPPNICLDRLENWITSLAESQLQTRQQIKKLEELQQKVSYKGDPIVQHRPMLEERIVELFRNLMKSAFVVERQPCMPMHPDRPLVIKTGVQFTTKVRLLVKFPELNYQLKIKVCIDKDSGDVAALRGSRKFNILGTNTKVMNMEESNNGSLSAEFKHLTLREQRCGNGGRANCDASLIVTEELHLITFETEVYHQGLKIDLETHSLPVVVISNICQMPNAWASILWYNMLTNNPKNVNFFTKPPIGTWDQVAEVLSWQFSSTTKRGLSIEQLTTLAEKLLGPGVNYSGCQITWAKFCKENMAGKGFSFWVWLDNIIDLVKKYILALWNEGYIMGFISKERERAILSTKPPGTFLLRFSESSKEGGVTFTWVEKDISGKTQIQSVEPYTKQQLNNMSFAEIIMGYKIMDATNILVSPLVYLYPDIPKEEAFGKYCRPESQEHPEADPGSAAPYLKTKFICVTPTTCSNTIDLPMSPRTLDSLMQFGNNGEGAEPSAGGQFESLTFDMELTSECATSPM
# Procedure, shortened: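 Readout is reporter transcript quantified by RT-PCR and capillary electrophoresis, with 6-FAM primer extension and HpaI digestion. Total RNA is taken 24 h after dosing transiently transfected HepG2 carrying cis-regulated reporter units. Bidirectional fit against DMSO.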
# [9] = ATG_TA_CIS: Attagene CIS-FACTORIAL HepG2 Assay for human TA Basal Promoter (AID 2282964); details: HepG2 Attagene CIS-factorial TA basal promoter reporter; actives raise or lower the signal
# Procedure, shortened: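 HepG2 cells transiently transfected with multiplexed cis-promoter reporter units, dosed 24 h. Reporter mRNA measured by RT-PCR, 6-FAM labelling, HpaI digestion and capillary electrophoresis; bidirectional fit versus DMSO baseline, serving as background control.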
# [10] = ATG_TCF_b_cat_CIS: Attagene CIS-FACTORIAL HepG2 Assay for human T-Cell-Factor with beta-catenin (TCF/b-cat) (AID 2282965); details: HepG2 TCF/beta-catenin cis-reporter transcription, actives raise or lower the signal
# Procedure, shortened: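 Measured: reporter mRNA in HepG2 transiently transfected with cis-promoter reporter units, 24 h after chemical addition. Fitting was bidirectional, DMSO as negative control.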
SMILES,outcome [1],outcome [2],outcome [3],outcome [4],outcome [5],AC50 [6],AC50 [7],outcome [8],outcome [9],outcome [6],outcome [7],AC50 [2],AC50 [3],AC50 [4],AC50 [9],outcome [10],AC50 [10],AC50 [1],AC50 [5]
CCOC(=O)O[C@H](C)OC(=O)c1ccc2c(c1)cc(C(=O)NC1CCN(C(C)C)CC1)n2Cc1cc(-c2ccc(Cl)s2)on1,inactive,inactive,inactive,inactive,inactive,60 µM (active),33 µM (active),inactive,inactive,–,–,–,–,–,–,–,–,–,–
O=C=NCCCCCCN=C=O,inactive,inactive,inactive,inactive,inactive,–,–,inactive,inactive,inactive,inactive,–,–,–,–,–,–,–,–
CC(C)(O)c1ccc(CNC(=O)c2cccnc2Oc2ccc3nonc3c2)cc1,inactive,–,inactive,inactive,inactive,–,50.9 µM (active),inactive,inactive,inactive,–,7.65 µM (active),–,–,–,–,–,–,–
CN1C(=O)N(c2ccccc2Br)Cc2cnc(Nc3ccc4c(c3)OCC(CO)O4)nc21 (stereo not given),inactive,inactive,–,–,inactive,–,21.1 µM (active),inactive,–,inactive,–,–,2.65 µM (active),1.84 µM (active),15.8 µM (active),–,–,–,–
CCCCCCCCN(C)CCCCCCCC,inactive,–,inactive,inactive,inactive,–,–,inactive,inactive,inactive,inactive,26.5 µM (active),–,–,–,–,–,–,–
CCCCCCCCOC(=O)c1cc(O)c(O)c(O)c1,inactive,–,inactive,inactive,inactive,–,–,inactive,inactive,inactive,inactive,11.1 µM (active),–,–,–,–,–,–,–
Cc1ccc(C(C)C)cc1,inactive,inactive,inactive,inactive,inactive,–,–,inactive,inactive,inactive,inactive,–,–,–,–,inactive,–,–,–
CCCCCCCCCCCO,inactive,inactive,inactive,inactive,inactive,–,–,inactive,inactive,inactive,inactive,–,–,–,–,–,–,–,–
COc1ccc2cc(S(=O)(=O)N[C@H](CC(=O)N[C@H](Cc3ccc(CN4[C@H](C)CCC[C@@H]4C)cc3)C(=O)N(C)C(C)C)c3ccc4c(c3)OCO4)ccc2c1,inactive,inactive,inactive,inactive,inactive,–,0.564 µM (active),inactive,–,inactive,–,–,–,–,11 µM (active),–,11.2 µM (active),–,–
O=C1O[C@H]([C@@H](O)CO)C(O)=C1O,inactive,–,inactive,inactive,inactive,–,–,inactive,inactive,inactive,inactive,184 µM (active) and 54.4 µM (active),–,–,–,–,–,–,–
CC/C(=C(/CC)c1ccc(O)cc1)c1ccc(O)cc1,inactive,–,–,–,inactive,18.2 µM (active),–,inactive,inactive,inactive,inactive,–,–,–,–,–,–,14.9 µM (active) and 5.16 µM (active),11.1 µM (active)
CCCCCCCCCC(=O)O,inactive,inactive,–,inactive,inactive,–,104 µM (active),inactive,inactive,inactive,inactive,27.4 µM (active),–,–,–,inactive,–,–,–
Cc1oc2c(NC(=O)c3c(Cl)cccc3Cl)cccc2c1C(C)(C)O,–,–,–,–,inactive,–,6.28 µM (active),inactive,–,inactive,–,0.116 µM (active),71.8 µM (active),31.6 µM (active),41.5 µM (active),–,25.4 µM (active),85.7 µM (active),–
Cc1c2ccccc2c(C)c2c1ccc1ccccc12,inactive,–,inactive,–,–,6.93 µM (active),–,inactive,inactive,–,inactive,2.42 µM (active),–,54.8 µM (active),–,–,–,–,52.4 µM (active)
COc1cccc([C@H](O)C2CCN(CCc3ccc(F)cc3)CC2)c1OC,inactive,–,inactive,inactive,inactive,–,–,inactive,inactive,inactive,inactive,25.8 µM (active),–,–,–,–,–,–,–
Cc1cc2c(cc1C(F)(F)F)N(C(=O)Nc1ccc(Oc3cccnc3C)nc1)CC2,inactive,inactive,inactive,inactive,inactive,–,–,inactive,inactive,inactive,inactive,–,–,–,–,–,–,–,–
O=C(O)c1ccccc1-n1cc(C(=O)O)c(=O)c2cc(Nc3c(F)cc(F)cc3Cl)c(Cl)cc21,inactive,–,inactive,inactive,inactive,–,–,inactive,inactive,inactive,inactive,62.3 µM (active),–,–,–,–,–,–,–
CCCCOC(=O)c1ccc(O)cc1,inactive,inactive,inactive,inactive,inactive,–,19.8 µM (active),inactive,inactive,inactive,inactive,27 µM (active) and 24.1 µM (active),63.3 µM (active) and 65.9 µM (active) and 24.9 µM (active),65 µM (active),79 µM (active),–,–,81.5 µM (active),100 µM (active)
O=C1CCC(C2CCCCC2)CC1,inactive,–,inactive,inactive,inactive,171 µM (active),–,inactive,inactive,inactive,inactive,10.4 µM (active) [middle of 4 runs],–,–,–,–,–,156 µM (active),–
